Most compounds without a hit are left out; they make up all but 0.28% or so of the library.
hcGAS inh – inhibitors of human cGAS | Q8N884 | 290,000 tested, 0.081% active | inhibition, % at 12.5 µM | recombinant h-cGAS, ATP depletion, Kinase-Glo luminescence;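 also: 0% = vehicle reaction and 100% = reaction without DNA for no activity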
NPYLR7 agonist – mosquito NPYLR7 agonism | HEK293T NPYLR7/Galpha15, GCaMP6s calcium fluorescence | activation, % at 10 µM | 270,000 tested, 0.15% active; in the data active = activation above about 40%;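 also: 0% = vehicle and 100% = reference agonist at the receptor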
mcGAS lum – inhibitors of mouse cGAS | recombinant cGAS, Kinase-Glo ATP depletion luminescence | 160,000 tested, 0.15% active | inhibition, % at 12.5 µM;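 also: 0% = negative control wells and 100% = reference inhibitor with no enzyme activity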
* = called active by the depositor; . = no result shown; ! = not active in a repeat. Rule as the data show it, unless noted: active = inhibition above about 40%; inactive = the rest.

SMILES | hcGAS inh | NPYLR7 agonist | mcGAS lum
COc1cc(/C=C2\Oc3c(ccc4c3CN(CC3CCCO3)CO4)C2=O)cc(OC)c1OC (stereo unspecified) | 2 | 74* | 2
CN(C)CCCN(C(=O)CN1C(=O)CCC1=O)c1nc2c(F)cccc2s1 | -5 | -3 | -7
COc1cc(C)c2c(c1C=O)Oc1c(c(C)c(O)c3c1C(O)OC3=O)OC2=O (stereo unspecified) | 70* | -13 | 41*
CCCCS(=O)(=O)N1CCC2(CC1)CC2c1nc(-c2cccc(Cl)c2)no1 (stereo unspecified) | -9 | 5 | .
O=C(NCc1ccccn1)c1cc2c(ccc3ccccc32)oc1=O | -6 | 11 | .
CC(C)CN(Cc1ccsc1)CC(O)COc1ccc(Cl)cc1 (stereo unspecified) | -6 | 6 | -4
Cc1ccc(-n2nnnc2NC2CCN3CCCC3C2)cc1 (stereo unspecified) | -8 | 8 | .
COc1ccc(-c2nc(CC(=O)NC(C)c3cccs3)cs2)cc1 (stereo unspecified) | -1 | 3 | -5
COc1ccccc1-c1cc(C(=O)N2CCc3ccccc3C2)nc2cc(C(C)(C)C)nn12 | 6 | -2 | 84*
O=c1c2cc3c(=O)n(C4CC4)ccc3nc2ccn1-c1ccncc1 | 0 | 0 | .
O=C(/C=C/c1ccc(Cl)cc1Cl)n1cccn1 | 4 | -10 | 44*
O=C(CCl)N1CCN(c2cccc(Cl)c2)CC1 | -10 | 0 | 70*
O=C1NC(=S)S/C1=C/C=C/c1ccccc1 | -5 | -6 | 4
CC(C)NC(=O)C(C#N)=Cc1ccc(O)cc1 | 7 | 4 | 2
COCCOc1nc(-c2cccc(C(F)(F)F)c2)n(-c2cccc(NC(=O)c3cccc([N+](=O)[O-])c3)c2)n1 | -5 | 33 | -5
COc1ccc(/C=C2\Oc3c(ccc4c3CN(Cc3ccncc3)CO4)C2=O)cc1 | 1 | 67* | -3
CCc1nn(-c2ccc(OC)cc2)c(CC)c1C(=O)NC1CC1 | -7 | 22 | -9
Cc1ccnc(SCc2cc(=O)c(OC(=O)Cc3ccc(F)cc3)co2)n1 | 5 | -16 | 40*
CCc1ccc(/C=C2\Oc3c(ccc4c3CN(C3CCS(=O)(=O)C3)CO4)C2=O)cc1 (stereo unspecified) | 0 | 66* | -1
CCNC(=O)CN1CCN(C(=O)C/C=C/c2ccccc2F)CC1 | -5 | 3 | .
CC(=O)O[C@@H]1CC[C@@]2(C)C(CC[C@]3(C)C2CC=C2C4CC(C)(C)CC[C@]4(C(=O)O)CC[C@]23C)C1(C)C (stereo partly specified) | -5 | . | -4
O=C(CCl)N1CCN(c2ccc(O)cc2)CC1 | 4 | -8 | 11
CS(=O)(=O)NC1CCCN(CCS(=O)c2ccccc2)C1 (stereo unspecified) | -6 | 9 | .
COCCCNCc1c(-c2ccccc2)noc1N1CCc2ccccc2C1 | -3 | 15 | .
COc1ccc(C(=O)C=Cc2cccc(O)c2)cc1F | 1 | -2 | 23
SMILES | hcGAS inh | NPYLR7 agonist | mcGAS lum
Cc1c(Cl)cccc1N=Nc1c(-c2ccccc2)[nH]n(-c2nc(-c3ccccc3)cs2)c1=O | 53* | -3 | 20
N=C(N)c1ccc(OCCCCCOc2ccc(C(=N)N)cc2)cc1 | 4 | 66*! | .
N#CC1C(=N)SC(=N)C(C#N)C1c1ccccc1I (stereo unspecified) | 9 | 36 | .
CCOc1ccc(C(=O)Nc2c(C)nc3sccn3c2=O)cc1OCC | -10 | 4 | -8
O=C(c1ccc(C2CCNC2)cc1)N(Cc1ccccc1)CC1CCC1 (stereo unspecified) | -3 | 3 | -17
CCCCc1ccc(C(=O)N2CCN(C(=O)c3ccccc3)CC2)nc1 | 1 | . | -1
CCOC(=O)C1CSC(C(C)c2ccccc2)N1C(=O)c1ccc(F)cc1 (stereo unspecified) | 1 | . | -1
Cc1cc(N2CCN(c3ccccc3C)CC2)n2ncc(-c3ccccc3)c2n1 | -6 | -1 | -8
CC(=O)c1ccc(-n2c(=O)c3ccccc3c3ccccc3c2=O)cc1 | -6 | 4 | .
Cc1ccc(C)c(C2C(C#N)C(=N)SC(=N)C2C#N)c1 (stereo unspecified) | -3 | 120* | .
Brc1cnc2n[nH]nc2c1 | 4 | -8 | -3
CC(=O)N1CCc2c(sc(NC(=O)C3=COCCO3)c2-c2nc3ccccc3s2)C1 | -4 | 3 | .
N#CC1C(=N)Oc2cc(O)ccc2C1c1ccncc1 (stereo unspecified) | -8 | 85* | -1
CCN1C(=Cc2cc(C)[n+](C3CCCCC3)c(C)c2)Sc2ccccc21 | 1 | 266* | .
CC(=O)NC1=NC(=O)C(CC(=O)c2ccc(C)cc2)S1 (stereo unspecified) | -3 | -15 | .
CCOc1ccc(C(=O)N(C)c2nnc(C34CC5CC(CC(C5)C3)C4)s2)cc1 | -4 | -1 | -7
COc1cc(C=C2Oc3cc(O)ccc3C2=O)cc(OC)c1OC | -8 | 83* | .

Assay outcomes from PubChem.
